system: HeLa; test: percent cells in G2/M phase; higher = more G2/M arrest; conditions: 10 µM; 20 h; hit class: G1-phase inhibitor
Protocol: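 HTS of 79,827 drug-like compounds at 10 uM. HeLa cells in 384-well plates were treated for 20 h, fixed, stained with Vybrant DyeCycle Green and scanned on an Acumen eX3 cytometer to give per-well cell cycle profiles (% cells in each phase). The plate Z' was 0.51. Only hits are listed: G1 hits >4 SD and S hits >5 SD from the mean.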

Row | Compound | percent cells in G2/M phase [%]
1 | O=[N+]([O-])c1ccc(NCCO)c2ncccc12 | 23.7
2 | C[C@@H]1O[C@@H](O[C@H]2C[C@@H](O)[C@]3(CO)[C@H]4[C@H](O)C[C@]5(C)[C@@H](C6=CC(=O)OC6)CC[C@]5(O)[C@@H]4CC[C@]3(O)C2)[C@H](O)[C@H](O)[C@H]1O | 12.2
3 | C[C@@]12C(=O)OC(=O)[C@]1(C)[C@H]1CC[C@@H]2O1 | 12
4 | C[C@@H]1C[C@@H]([C@H](O)CC2CC(=O)NC(=O)C2)C(=O)[C@@H](C)C1 [Cycloheximide] | 11.8
5 | C/C=C(/C)C(=O)O[C@H]1C(C)=C2[C@H]([C@@H]1OC(=O)CCCCCCC)[C@@](C)(OC(C)=O)C[C@H](OC(=O)CCC)[C@@]1(O)[C@H]2OC(=O)[C@@]1(C)O | 9.52
6 | CNC1CC2OC(C)(C1OC)n1c3ccccc3c3c4c(c5c6ccccc6n2c5c31)C(=O)NC4 (centres undefined) | 3.24
7 | C/C(=C\c1ccc(Cl)cc1)[N+](=O)[O-] | 2.17
8 | CNc1ccc2oc(C[C@H]3O[C@@]4(CC[C@H]3C)O[C@H]([C@H](C)C(=O)c3ccc[nH]3)[C@H](C)C[C@H]4C)nc2c1C(=O)O | 5.98
9 | CC(C)(C)c1cc(C=C(C#N)C#N)cc(C(C)(C)C)c1O | 12.3
